According to PubChem BioAssay (Tox21):
“And” between values parts separate entries of the source, which are not always exact repeats. Equal entries are not always repeated. The source made the active and inactive calls. Unless noted, calls follow the shape of the dose curve; as a rule, active = well fitted curve in the direction sought with a large enough effect in the repeat runs; inconclusive = weak or mixed curves; inactive = no such curve, though single readings can be large; an effect the other way counts as inactive or inconclusive.

Columns and labels:
[1] = qHTS assay for small molecules that induce genotoxicity in human embryonic kidney cells expressing luciferase-tagged ATAD5 (AID 651632); also: nearly all actives have a fitted effect of over 15% in size; also: potency is read from the fitted curve at half-maximal effect
Outline: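 HEK293T cells carrying a luciferase reporter tagged to ATAD5 were exposed to compound or DMSO vehicle for 16 hr at 37C, 5% CO2. Amplite was added, and after 30 min at room temperature luciferase activity was read as a marker of ATAD5 induction.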

[2] = qHTS assay for small molecules that induce genotoxicity in human embryonic kidney cells expressing luciferase-tagged ATAD5 - cell viability (AID 651634; calls by dose curve; also: nearly all actives have a fitted effect of over 25% in size; also: potency is read from the fitted curve at half-maximal effect)
Outline: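 HEK293T cells expressing luciferase-tagged ATAD5 were exposed to compound or DMSO for 15.5 hr at 37C, 5% CO2. Viability was then read as live-cell protease activity by CellTiter-Fluor fluorescence after 30 min at 37C.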

[3] = qHTS assay for small molecule disruptors of the mitochondrial membrane potential - cell viability (AID 720634; calls by dose curve; also: nearly all actives have a fitted effect of over 20% in size; also: potency is read from the fitted curve at half-maximal effect)
Outline: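 HepG2 cells seeded overnight at 37 C, then exposed to compound or DMSO for 1 hr at 37 C, 5% CO2. m-MPI dye added, then CellTiter-Glo for 30 min at room temperature; viability read as ATP luminescence.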

[4] = qHTS assay for small molecule disruptors of the mitochondrial membrane potential (AID 720635); also: potency is read from the fitted curve at half-maximal effect
Outline: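 HepG2 cells exposed to compound 1 hr at 37C, then Mito-MPS dye 30 min. Ratio read of aggregate (540/590 nm) versus monomer (490/535 nm) fluorescence.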

[5] = qHTS assay to test for compound auto fluorescence at 590 nm (red) in HepG2 cells (AID 720674)
Outline: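 Seeding: 2,000 HepG2 cells/well, MEM/10% FBS, overnight 37 C. Dosing: compound vs DMSO. Incubation: 1 hr, 37 C, 5% CO2. Read: fluorescence 540 ex/590 em, Rose Bengal sodium as red reference.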

[6] = qHTS assay to test for compound auto fluorescence at 535 nm (green) in HepG2 cells (AID 720675); also: potency is read from the fitted curve at half-maximal effect
[7] = qHTS assay to test for compound auto fluorescence at 460 nm (blue) in HEK293 cells (AID 720678)
Outline: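 Blue read-out at excitation 405 nm and emission 460 nm follows overnight compound exposure of HEK293 cells at 37C in 5% CO2. Activity is given as auto fluorescence equivalency to triamterene.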

[8] = qHTS assay to test for compound auto fluorescence at 590 nm (red) in HEK293 cells (AID 720679)
Outline: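 Red channel, Ex/Em 540/590nm; signal expressed as equivalency to Rose Bengal sodium. HEK293, 2,000 cells/well, 10% dialyzed FBS; 23 nL compound pinned after 4-5 hr attachment; overnight 37C/5% CO2 before reading.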

[9] = qHTS assay to test for compound auto fluorescence at 460 nm (blue) in HEK293 cell free culture (AID 720681)
Outline: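 Compounds were added to cell-free DMEM with 10% FBS and fluorescence read directly. The blue channel used 405 nm excitation and 460 nm emission, with triamterene as the reference fluorophore.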

[10] = qHTS assay to test for compound auto fluorescence at 535 nm (green) in HEK293 cell free culture (AID 720682)
Outline: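 Measurement is a direct plate read of green fluorescence (485 nm in, 535 nm out) after compound addition to serum-supplemented DMEM lacking cells, with fluorescein used to express intensities.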

[11] = qHTS assay to test for compound auto fluorescence at 590 nm (red) in HepG2 cell free culture (AID 720684)
Outline: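 Compounds are added to culture medium (MEM, 10% FBS) lacking cells, then fluorescence is read at excitation 540 nm, emission 590 nm, with Rose Bengal sodium as the equivalency standard.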

[12] = qHTS assay to test for compound auto fluorescence at 460 nm (blue) in HepG2 cell free culture (AID 720685)
Outline: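 Compound (23 nL) or DMSO pinned into cell-free MEM with 10% FBS; blue fluorescence read at 405/460 nm excitation/emission, expressed as auto-fluorescence equivalency to triamterene.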

[13] = qHTS assay to test for compound auto fluorescence at 535 nm (green) in HepG2 cell free culture (AID 720686); also: potency is read from the fitted curve at half-maximal effect
[14] = qHTS assay to test for compound auto fluorescence at 460 nm (blue) in HepG2 cells (AID 720687)
Outline: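 HepG2 cells in MEM with 10% FBS, attached overnight at 37 C, were exposed to compound or DMSO for 1 hr at 37 C, 5% CO2. Blue fluorescence was read at 405/460 nm, with triamterene as reference fluorophore.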

[15] = biological target: Glucocorticoid receptor (Homo sapiens) (UniProt P04150); test: qHTS assay to identify small molecule agonists of the glucocorticoid receptor (GR) signaling pathway (AID 720691; active = well fitted activation curve with a large enough effect in the signal ratio in the repeat runs, not every such curve was filed as active; inconclusive = weak or mixed curves, or effect the other way; inactive = no such curve, though single readings can be large or run the other way; the % refers to the signal ratio; also: potency is read from the fitted curve at half-maximal effect); conditions: GR-bla HeLa, beta-lactamase reporter ratio, 18 h; activation: at 62.4 µM (top of the series)
Glucocorticoid receptor (Homo sapiens), sequence (P04150 whole entry, looked up): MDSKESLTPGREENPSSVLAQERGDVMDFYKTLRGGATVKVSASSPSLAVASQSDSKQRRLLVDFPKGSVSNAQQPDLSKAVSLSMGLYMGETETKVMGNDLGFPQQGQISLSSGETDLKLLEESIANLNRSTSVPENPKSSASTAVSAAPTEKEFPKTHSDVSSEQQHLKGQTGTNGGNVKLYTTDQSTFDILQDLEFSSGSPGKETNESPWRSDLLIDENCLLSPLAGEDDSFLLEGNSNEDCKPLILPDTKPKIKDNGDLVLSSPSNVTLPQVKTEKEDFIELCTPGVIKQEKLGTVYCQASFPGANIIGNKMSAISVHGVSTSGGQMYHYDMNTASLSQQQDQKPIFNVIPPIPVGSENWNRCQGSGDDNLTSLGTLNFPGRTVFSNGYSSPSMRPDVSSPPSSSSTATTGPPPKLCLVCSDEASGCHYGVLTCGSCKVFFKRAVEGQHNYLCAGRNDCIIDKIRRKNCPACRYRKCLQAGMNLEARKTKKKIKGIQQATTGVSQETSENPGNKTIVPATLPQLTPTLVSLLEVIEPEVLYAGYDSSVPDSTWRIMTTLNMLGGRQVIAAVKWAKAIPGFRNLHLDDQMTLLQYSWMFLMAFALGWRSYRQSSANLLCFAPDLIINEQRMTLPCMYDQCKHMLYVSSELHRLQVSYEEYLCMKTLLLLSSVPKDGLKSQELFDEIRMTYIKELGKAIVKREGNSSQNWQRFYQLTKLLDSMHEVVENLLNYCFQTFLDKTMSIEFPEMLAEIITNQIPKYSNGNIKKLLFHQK
Outline: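 GR-bla HeLa cells (beta-lactamase reporter under glucocorticoid response element) were plated 4 h at 37 C/5% CO2, given compounds in DMSO, and incubated 18 h at 37 C. LiveBLAzer B/G FRET substrate was added for 2 h at room temperature, then fluorescence intensity read.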

[16] = qHTS assay to test for compound auto fluorescence at 535 nm (green) in HEK293 cells (AID 720680)
[17] = qHTS assay to test for compound auto fluorescence at 590 nm (red) in HEK293 cell free culture (AID 720683)
Outline: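 Cell-free wells of DMEM with 10% FBS received compound, and intrinsic fluorescence was read at excitation/emission 540/590 nm. Values expressed as equivalence to Rose Bengal sodium.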

[18] = qHTS assay for small molecule agonists of the p53 signaling pathway - cell viability (AID 651633; calls by dose curve; also: nearly all actives have a fitted effect of over 30% in size; also: potency is read from the fitted curve at half-maximal effect)
Outline: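 p53RE-bla cells were treated with compound for 16 hours at 37 C. Cytotoxicity was then measured as CellTiter-Glo luminescence after 30 min at room temperature.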

[19] = biological target: Glucocorticoid receptor (Homo sapiens) (UniProt P04150); test: qHTS assay to identify small molecule antagonists of the glucocorticoid receptor (GR) signaling pathway (AID 720692; active = well fitted inhibition curve with a large enough effect in the signal ratio in the repeat runs, not every such curve was filed as active; inconclusive = weak or mixed curves, or effect the other way; inactive = no such curve, though single readings can be large or run the other way; the % refers to the signal ratio; also: potency is read from the fitted curve at half-maximal effect)
Outline: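 GR-bla HeLa cells (beta-lactamase reporter under glucocorticoid response element) were pre-plated 4 h at 37 C, treated with compounds plus 5 nM dexamethasone (final) for 18 h, then read by LiveBLAzer B/G FRET fluorescence after 2 h.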

Measured: Potency
Tags tell the direction and shape of the fitted curve or compound fluorescence and quenching.

O=C(CCN1CCC(c2ccccc2)C1)c1ccc2c(c1)OCCO2 (stereo not given)
not listed: [16] | [17] | [18] | [19]
inactive: all other assays above

CCCCC[C@H](O)/C=C/[C@@H]1[C@@H](C/C=C\CCCC(=O)O)[C@@H](O)C[C@H]1O
not listed: [7] | [12] | [18] | [19]
inactive: all other assays above

O=C(Nc1ccccc1)c1cc(Cl)ccc1O
active: [18] 17.2 µM | [3] 1.93 µM
not listed: [2] | [4] | [17] | [19]
inactive: all other assays above

CNCCC=C1c2ccccc2CCc2ccccc21
not listed: [1] | [2] | [4] | [12] | [15] | [16]
inactive: all other assays above

CS(=O)(=O)c1ccc([C@@H](CC2CCCC2)C(=O)Nc2cnccn2)cc1Cl
active: [3] 34.4 µM | [4] 61.1 µM
not listed: [1] | [2] | [9] | [15] | [18] | [19]
inactive: all other assays above

CC(=O)[C@]1(O)Cc2c(O)c3c(c(O)c2[C@@H](O[C@H]2C[C@H](N)[C@H](O)[C@H](C)O2)C1)C(=O)c1ccccc1C3=O
active: [1] 0.841 µM | [2] 15 µM | [4] 5.55 µM | [6] 12.6 µM | [13] 14.1 µM [fluorescent] | [15] 23.9 µM [inconclusive]
not listed: [10] | [16] | [18] | [19]
inactive: all other assays above

CN1CCN(CCCN2c3ccccc3Sc3ccc(C(F)(F)F)cc32)CC1
active: [18] 29.8 µM
not listed: [2] | [3] | [4] | [15] | [19]
inactive: all other assays above

C(=C\c1ccncc1)/c1ccccc1
active: [4] 3.76 µM and 10.6 µM
not listed: [1] | [6] | [18]
inactive: all other assays above

CN1CCN(CCCN2c3ccccc3Sc3ccc(Cl)cc32)CC1
active: [18] 29.8 µM
not listed: [2] | [3] | [4] | [7] | [15] | [19]
inactive: all other assays above

NC(N)=NCCCCN=C(N)N
not listed: [1] | [7] | [17]
inactive: all other assays above

CC(Cc1ccc(O)c(O)c1)C(C)Cc1ccc(O)c(O)c1 (stereo not given)
active: [4] 13.7 µM
not listed: [6] | [15] | [17] | [18] | [19]
inactive: all other assays above

CCCCCCCC/C=C\CCCCCCCC(=O)N(CCO)CCO
not listed: [4] | [14] | [15] | [18] | [19]
inactive: all other assays above

CCCCCCCCCCCCCCCCCCNC(=O)OC1CCN(C(=O)OC[C@H](COC(=O)N(Cc2cccc[n+]2CC)C(=O)c2ccccc2OC)OC)CC1
active: [18] 26.6 µM
not listed: [2] | [3] | [4] | [6] | [15] | [17] | [19]
inactive: all other assays above

C=CCc1cc(S(=O)(=O)c2ccc(O)c(CC=C)c2)ccc1O
active: [4] 27.3 µM
not listed: [18] | [19]
inactive: all other assays above

CCCCCCCCCC[N+](C)(CCCCCCCCCC)CCC[Si](OC)(OC)OC
active: [18] 48.6 µM | [2] 48.6 µM | [3] 54.5 µM
not listed: [1] | [4] | [6] | [15] | [19]
inactive: all other assays above

CN(C[C@@H](CC[N+]12CCC(C3CCCCC3)(CC1)CC2)c1ccc(Cl)c(Cl)c1)C(=O)c1cc(C(F)(F)F)cc(C(F)(F)F)c1
active: [18] 27.3 µM
not listed: [2] | [3] | [4] | [14] | [15] | [19]
inactive: all other assays above

Nc1c(CC(=O)O)cccc1C(=O)c1ccccc1
not listed: [1]
inactive: all other assays above

CCCCCCCC1CCC(=O)O1 (stereo not given)
not listed: [1] | [2] | [3] | [4] | [15] | [17] | [18] | [19]
inactive: all other assays above

COc1cccc(-c2ccc(/C=C\CN3CCCCCC3)cc2Cl)c1
not listed: [4] | [12] | [15] | [18] | [19]
inactive: all other assays above

Cc1cc(F)ccc1-c1cc(N2CC[C@@H](O)[C@H]2CO)ncc1N(C)C(=O)C(C)(C)c1cc(C(F)(F)F)cc(C(F)(F)F)c1
active: [18] 19 µM | [2] 47.8 µM | [4] 21.4 µM
not listed: [1] | [3] | [12] | [15] | [19]
inactive: all other assays above

CCN1\C(=C/C=C/C=C/c2sc3ccccc3[n+]2CC)Sc2ccccc21
active: [2] 23.7 µM and 26.6 µM | [4] 33.5 nM and 266 nM
not listed: [15] | [18] | [19]
inactive: all other assays above

CC(=O)N(C)C
not listed: [1] | [2] | [3] | [4] | [6] | [15] | [18] | [19]
inactive: all other assays above

Clc1nc(C(Cl)(Cl)Cl)c(Cl)c(Cl)c1Cl
active: [18] 61.1 µM | [2] 48.6 µM
not listed: [1] | [4] | [15] | [19]
inactive: all other assays above

O=C1CCCCCCCCCCCCCC1
active: [4] 48.6 µM
not listed: [1] | [12]
inactive: all other assays above

CCCCC/C=C\C=C\C(=O)OCC
active: [18] 56.8 µM | [4] 71.5 µM | [19] 45.5 µM
not listed: [1] | [7]
inactive: all other assays above

COc1ccc2ccccc2c1
not listed: [1] | [2] | [3] | [4] | [15] | [18] | [19]
inactive: all other assays above

C=CC(N)CCC(=O)O (stereo not given)
not listed: [4] | [18]
inactive: all other assays above

CN[C@H]1CC[C@@H](c2ccc(Cl)c(Cl)c2)c2ccc(S(N)(=O)=O)cc21
active: [4] 8.63 µM
not listed: [2] | [12] | [15] | [18] | [19]
inactive: all other assays above

N[C@H](CO)C(=O)O
not listed: [2] | [4] | [14] | [19]
inactive: all other assays above
